Source: PubChem (National Center for Advancing Translational Sciences (NCATS))
Only some compounds are listed: those with a hit (about 11% of all), similar ones and a draw of the others.
VACV Venus inh = inhibitors of vaccinia virus (Venus reporter). 330,000 compounds, 0.46% hits. AID 720580. Vaccinia virus Venus reporter expression, fluorescence. Potency, µM (titrated, usually from 36.5 µM), usual class: inhibitors; calls by dose curve; tested in A549 cells; further: nearly all actives have a fitted effect of over 30% in size
NS1 inh = influenza NS1 inhibition | Potency, µM (highest dose often 46.1 µM) | 270,000 compounds, 0.4% hits; calls by dose curve; further: actives are rising curves; nearly all actives have a fitted effect of over 50% in size
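Compounds were scored for reversing the slow growth caused by influenza A NS1 in S. cerevisiae, measured by optical density at 600 nm. Assay medium contained 2% galactose at pH 6.0; NS1-free yeast of the same strain were the positive control.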
HCV inhibitor = inhibitors of hepatitis C virus infection; Potency, µM (series often up to 41.8 µM), hits mostly inhibitors; AID 651820; 340,000 compounds, 3.4% hits; Huh7.5.1 HCVcc-Cre infection, luciferase reporter, 44 h
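Cells seeded at 1,000/well and cultured 4 h, then compounds added followed by HCVcc-Cre virus (~0.5 moi). After 44 h further culture, luciferase substrate was added, plates held 15 min at room temperature, and luminescence read for 15 sec.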
Pf growth 48h = inhibits P. falciparum growth in the first generation, 48 h. 310,000 compounds, 5.9% hits. AID 504832. P. falciparum luciferase growth in erythrocytes, 48 h. Potency, µM (titrated, usually from 28.7 µM), usual class: inhibitors
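Here the parasites carry a stable luciferase gene and grow inside erythrocytes in Albumax-based RPMI medium with compound for one erythrocytic cycle. Activity is scored as loss of luminescent signal.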
Pf growth 96h = inhibits malaria parasite growth, 96 h; P. falciparum luciferase reporter growth, 96 h; Potency, µM (series often up to 28.7 µM), usual class: inhibitors; 320,000 compounds, 6.9% hits; AID 504834
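Delayed-death screen, second-generation endpoint: infected erythrocytes, 2% hematocrit, 0.05% parasitemia final; 96 hours at 37 C, 5% CO2; luciferase detection reagent; luminescence decrease equals reduced growth.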
VACV mCherry inh = inhibitors of vaccinia virus infection (mCherry reporter signal). Vaccinia virus mCherry reporter infection, fluorescence. Potency, µM (titrated, usually from 36.5 µM), hits mostly inhibitors. 310,000 compounds, 0.63% hits. AID 720579; calls by dose curve; tested in A549 cells; further: nearly all actives have a fitted effect of over 35% in size
Each line names hits and unclear results; the compound was inactive in the other large screens; ! = not confirmed by another sample. Unless noted, the call rests on the fitted dose curve; in most records, active means well fitted inhibition curve with a large enough effect; inconclusive means small, poorly fitted or top-dose-only effect, or another doubt; inactive means no such curve, though single readings can be large or run the other way.

Cc1ccc(O)c(Cn2nnc3ccccc32)c1	HCV inhibitor inconclusive, Pf growth 48h 10µM, Pf growth 96h inconclusive (no result: NS1 inh)
CCOC(=O)c1ccccc1NC(=O)Cc1sc(-c2cccnc2)nc1-c1ccc(C)cc1	Pf growth 48h 4.1µM, Pf growth 96h 2.6µM (no result: VACV Venus inh, VACV mCherry inh)
CCN(CC)S(=O)(=O)c1ccc(N2CCOCC2)c(NC(=O)CCOc2ccccc2)c1	Pf growth 48h 9.28µM, Pf growth 96h inconclusive (no result: VACV Venus inh, VACV mCherry inh)
O=C(CCc1ccccc1)OCCN1CCOCC1	Pf growth 96h 10µM (no result: VACV mCherry inh)
Cc1ccc(-n2c(C)cc(=O)cc2C)c(C)c1	Pf growth 48h inconclusive
Cc1nc(NCc2ccco2)c2c(C)c(C)sc2n1	HCV inhibitor 10µM (no result: VACV Venus inh, Pf growth 96h, VACV mCherry inh)
COc1cc(OC)cc(C(=O)NC(=S)N2C[C@H]3C[C@H](C2)c2cccc(=O)n2C3)c1	none
COc1ccc(OC)c(C2Nc3nc4ccccc4n3C(C)=C2C(=O)Nc2ccc(C)cc2C)c1 (configuration not stated)	NS1 inh inconclusive, Pf growth 48h 7.4µM (no result: VACV Venus inh, Pf growth 96h, VACV mCherry inh)
CCOc1ccc(OCC)c(NC(=O)C2CCCN(C(=O)c3ccc(Cl)cc3)C2)c1 (configuration not stated)	HCV inhibitor inconclusive, Pf growth 48h inconclusive, Pf growth 96h 9.3µM (no result: NS1 inh)
CCOC(=O)c1cc2c(=O)n3cccc(C)c3nc2n(Cc2ccco2)c1=NC(=O)c1ccc(C)cc1	none (no result: NS1 inh, Pf growth 48h, Pf growth 96h)
Brc1ccc(NCc2cccc3ccccc23)nc1	none (no result: VACV Venus inh, Pf growth 48h, VACV mCherry inh)
CNC(=O)[C@H]1O[C@@H](n2cnc3c(NCc4cccc(I)c4)ncnc32)[C@H](O)[C@H]1O	none (no result: VACV Venus inh, HCV inhibitor, Pf growth 48h, Pf growth 96h, VACV mCherry inh)
COc1ccc(/C(C)=N/NC(=O)c2ccc(CSc3nncn3C)cc2)cc1	Pf growth 48h inconclusive, Pf growth 96h 4.1µM (no result: NS1 inh)
Cc1sc2ncn(CC(=O)Nc3ccc(C(F)(F)F)cc3)c(=O)c2c1S(=O)(=O)N1CCN(C)CC1	none (no result: NS1 inh, HCV inhibitor, Pf growth 48h, Pf growth 96h)
O=C(CSc1nnc(Cn2nnc3ccccc32)o1)N(Cc1ccc(Cl)cc1)c1ccccc1	VACV Venus inh inconclusive, HCV inhibitor 6.3µM, Pf growth 48h 10µM, VACV mCherry inh inconclusive (no result: Pf growth 96h)
COc1ccc(CCn2c(=N)c(C(=O)NCc3ccco3)cc3c(=O)n4ccccc4nc32)cc1	VACV Venus inh inconclusive, Pf growth 48h 2.9µM, Pf growth 96h inconclusive, VACV mCherry inh inconclusive (no result: HCV inhibitor)
CCN(CC)S(=O)(=O)c1ccc(N2CCOCC2)c(NC(=O)COc2ccccc2)c1	HCV inhibitor inconclusive, Pf growth 48h 9.28µM, Pf growth 96h inconclusive (no result: VACV Venus inh, VACV mCherry inh)
C=CCn1c(Oc2ccccc2)nc2c1c(=O)n(C)c(=O)n2C	none
COC(=O)[C@]12OC[C@]34C([C@@H](O)[C@@H]1O)[C@]1(C)CC(=O)C(O)=C(C)[C@@H]1C[C@H]3OC(=O)[C@H](O)[C@@H]24 (some centres not stated)	VACV Venus inh 0.89µM, HCV inhibitor inconclusive, Pf growth 48h 1µM, Pf growth 96h 1µM, VACV mCherry inh inconclusive
CCc1ccc(NC(=O)NCCN2CCc3ccccc3C2)cc1	VACV Venus inh inconclusive, Pf growth 96h 2.1µM
C=C(C)C(=O)N1CC2(CC(c3cccc(NC(=O)CC(c4ccccc4)c4ccccc4)c3)=NO2)C[C@H]1C(N)=O (some centres not stated)	Pf growth 48h inconclusive, Pf growth 96h inconclusive
C#CCOCCOCCOCCNc1nc(N2CCN(C(=O)CCCCCCCCCCNC(=O)Cn3cc(C[C@@H](C)O)nn3)CC2)nc(N2CCN(C(=O)CCCCCCCCCCNC(=O)[C@H](CCCCN)n3cc(CCCC(=O)O)nn3)CC2)n1	HCV inhibitor inconclusive, Pf growth 48h 5.2µM, Pf growth 96h inconclusive (no result: NS1 inh)
CCN(C(=O)C1CCCN(c2nc(-c3ccc(OC)cc3)no2)C1)c1ccccc1F (configuration not stated)	VACV Venus inh inconclusive, HCV inhibitor inconclusive, Pf growth 48h inconclusive, Pf growth 96h inconclusive, VACV mCherry inh inconclusive
COc1ccc(CNC2c3ccccc3-c3ccccc32)cc1OC	Pf growth 48h inconclusive, Pf growth 96h inconclusive
Nc1c(S(=O)(=O)c2ccccc2)c2nc3ccccc3nc2n1/N=C/c1ccco1	HCV inhibitor inconclusive, Pf growth 48h inconclusive, Pf growth 96h inconclusive (no result: VACV Venus inh, VACV mCherry inh)
C=C1CC(Cn2cc(Br)c(=O)[nH]c2=O)(c2ccc(-c3ccccc3)cc2)OC1=O (configuration not stated)	VACV Venus inh 7.9µM, HCV inhibitor inconclusive, VACV mCherry inh 2.8µM (no result: NS1 inh, Pf growth 48h, Pf growth 96h)
Cc1c(C)c2c(OCC(=O)N3CCC[C@H]3C(=O)O)cc3c(c2oc1=O)CCC(C)(C)O3	NS1 inh inconclusive, Pf growth 48h inconclusive, Pf growth 96h 13.1µM
CCOC(=O)N1CCN(C(=O)CCC2CCCC2)CC1	none
Cc1ccc(-c2nc3ccccc3o2)cc1NC(=O)c1ccc2c(c1)OCO2	none (no result: VACV Venus inh, Pf growth 96h, VACV mCherry inh)
O=C(O)CCCN1C(=O)/C(=C\c2ccco2)SC1=S	Pf growth 96h 2.94µM
CC1(C)CC(=O)C(C(N)=NC(=O)c2ccc([N+](=O)[O-])cc2)=C(O)C1	none (no result: NS1 inh)
CCCCN(C)C(=O)c1ccc(Nc2nc(C(N)Cc3ccccc3)cs2)nc1 (configuration not stated)	none (no result: NS1 inh, HCV inhibitor, Pf growth 48h, Pf growth 96h)
CCN(CC(=O)NC1CCS(=O)(=O)C1)S(=O)(=O)c1ccc(C)cc1C (configuration not stated)	none
COc1ccc2cc(CN(CC3CCCO3)C(=S)NCc3ccco3)c(=O)[nH]c2c1 (configuration not stated)	Pf growth 48h 9.3µM
NS(=O)(=O)c1ccc(Nc2ccc([N+](=O)[O-])c3nonc23)cc1	Pf growth 48h inconclusive, Pf growth 96h 9.3µM (no result: VACV Venus inh, VACV mCherry inh)
O=C(CCCN1C(=O)/C(=C/c2cccc(Br)c2)SC1=S)Nc1ccccn1	HCV inhibitor 11.2µM, Pf growth 48h inconclusive, Pf growth 96h inconclusive (no result: VACV Venus inh, VACV mCherry inh)
Cc1cccc(C)c1N(CC(O)Cn1c2ccccc2c2ccccc21)S(C)(=O)=O (configuration not stated)	VACV Venus inh inconclusive, HCV inhibitor inconclusive, Pf growth 48h inconclusive, VACV mCherry inh inconclusive (no result: Pf growth 96h)
CCn1c(C)[n+](CCOC(C)=O)c2cc(Cl)c(Cl)cc21	Pf growth 48h 2.3µM
CC1CCCC(NC(=O)CN2C(=O)NC(c3ccccc3)(c3ccccc3)C2=O)C1C (configuration not stated)	Pf growth 48h 14.7µM, Pf growth 96h inconclusive, VACV mCherry inh inconclusive (no result: NS1 inh)
O=C1/C(=C/C=C/c2ccco2)SC(=S)N1NS(=O)(=O)c1ccccc1	none
NS(=O)(=O)c1ccc(CCNC(=O)c2ccncc2)cc1	none
COc1ccc2c(CCNC(=O)CN3C(=O)c4ccccc4C3=O)c[nH]c2c1	none (no result: VACV Venus inh, VACV mCherry inh)
CC1CCCCN1CCNC(=O)CCc1nnc2n(Cc3ccccc3)c(=O)c3ccccc3n12 (configuration not stated)	HCV inhibitor inconclusive, Pf growth 48h inconclusive, Pf growth 96h inconclusive
CC(/C=C1\SC(=S)N(CCCC(=O)Nc2ccc(C(=O)O)cc2)C1=O)=C\c1ccccc1	Pf growth 48h inconclusive, Pf growth 96h inconclusive
CCn1nc(C)c(CNC(=O)c2cc(COc3ccc(C)nc3)on2)c1C	HCV inhibitor 11µM
C=Cn1ccnc1P(=S)(c1ccc(Cl)cc1)c1nccn1C=C	none (no result: NS1 inh)
CN(C)CCCNc1ccc(-c2cc(Nc3cccc(Cl)c3)ncn2)cn1	VACV Venus inh inconclusive, HCV inhibitor inconclusive, Pf growth 48h 1.85µM, Pf growth 96h 0.928µM
Cc1cnc(C)c(N2CCN(Cc3nc(-c4cccc(F)c4F)oc3C)CC2)n1	HCV inhibitor inconclusive, Pf growth 48h inconclusive, Pf growth 96h inconclusive (no result: VACV Venus inh, VACV mCherry inh)
COc1ccc(CCN2CC(C(=O)NCc3c(C)n[nH]c3C)CCC2=O)cc1 (configuration not stated)	none (no result: HCV inhibitor)
